Screening data (PubChem)
Rtt109 HAT inh – inhibitors of Candida albicans Rtt109/Vps75 histone acetyltransferase; inhibition, % at 34.9 µM; 0.16% of 330,000 active; AID 540336; purified Rtt109/Vps75, ThioGlo CoA-SH fluorescence, 4 h;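 active means inhibition of at least 50% in every replicate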
Myeloid diff 2 – compounds promoting myeloid differentiation | AID 624256 | 1% of 360,000 active | calls only at 10 µM | ER-HoxA9 myeloid progenitors, lysozyme-GFP differentiation, flow cytometry;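 active means normalized GFP-positive differentiation at or above the plate's own cutoff, the solvent-only control mean plus 3 SD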;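 further: cells exposed to compound for four days before flow analysis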
HGIII-sPLA2 inh – Blocks human group III sPLA2 activity; QFRET BODIPY PC-A2 liposome hydrolysis, fluorescence; inhibition, % at 12.2 µM; 0.56% of 370,000 active; AID 743126;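 active means inhibition above mean plus 3 SD of compounds lying within the high and low control bounds, cut at about 19% in these data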
ABHD5 PLIN5 PPI – blocks binding of human ABHD5 to perilipin-5; Q00G26+Q8WTS1; Split G. princeps luciferase complementation, luminescence, 4 h; inhibition, % at 4 µM; 0.78% of 360,000 active; AID 602281;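 active means inhibition above the mean inhibition across every tested compound plus 3 SD, cut at about 22% in these data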
DAGLB inhibitor – diacylglycerol lipase beta (human) inhibition; HEK293T DAGLB membrane lysate, EnzChek fluorogenic substrate; 0.059% of 340,000 active; inhibition, % at 5.17 µM; in the data active means inhibition above about 34%
Target sequence (Q8NCG7 whole entry, looked up): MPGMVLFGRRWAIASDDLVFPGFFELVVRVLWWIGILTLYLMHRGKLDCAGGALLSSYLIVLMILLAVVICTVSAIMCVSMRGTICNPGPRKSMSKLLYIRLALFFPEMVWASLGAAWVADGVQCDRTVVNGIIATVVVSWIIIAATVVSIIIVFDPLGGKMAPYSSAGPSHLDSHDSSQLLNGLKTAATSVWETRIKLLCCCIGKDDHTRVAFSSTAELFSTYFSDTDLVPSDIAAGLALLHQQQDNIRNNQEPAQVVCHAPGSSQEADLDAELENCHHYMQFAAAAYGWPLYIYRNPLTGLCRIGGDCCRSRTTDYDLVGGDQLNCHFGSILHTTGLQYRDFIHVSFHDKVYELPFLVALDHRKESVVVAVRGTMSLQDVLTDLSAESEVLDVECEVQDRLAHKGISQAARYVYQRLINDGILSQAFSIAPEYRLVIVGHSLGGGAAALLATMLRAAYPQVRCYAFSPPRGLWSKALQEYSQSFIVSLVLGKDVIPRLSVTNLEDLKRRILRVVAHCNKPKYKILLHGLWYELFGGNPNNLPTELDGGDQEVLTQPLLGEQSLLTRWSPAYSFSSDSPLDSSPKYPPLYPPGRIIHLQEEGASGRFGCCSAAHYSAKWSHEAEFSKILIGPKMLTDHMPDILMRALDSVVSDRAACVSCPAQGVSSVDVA
Cardio protect – protects H9c2 cardiomyocytes from peroxide injury; H2O2 injury protection, ATPLite, 2 h; protection from H2O2 cell death, % at 20 µM; 0.63% of 360,000 active; AID 588492;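 active means compounds giving at least 50% protection of heart cells from peroxide-induced death in the single-dose screen, raw or plate-pattern-corrected value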
Myeloid diff – myeloid differentiation induction; shares compounds with Myeloid diff 2; calls only; 2% of 2,300 active; ER-HoxA9 myeloid progenitors, GFP/Mac1 double-positive flow; AID 651706;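 active means share of green or green-and-red cells above 9 and 9% in run 1 or 4 and 3% in run 2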
GFP autofluor – counter-screen for myeloid differentiation promoters: compound fluorescence; shares compounds with Myeloid diff 2; ER-HoxA9 myeloid progenitors, no estrogen, GFP autofluorescence flow cytometry; vehicle wells 0%, positive control 100%; fluorescence response, % (test concentration not listed); 7.4% of 2,300 active; AID 651707;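 active means over 5% cells positive for green fluorescent reporter, or over 2% positive for both it and APC stain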
hGIII sPLA2 conf – human GIII-sPLA2 inhibition, confirmation. 34% of 2,000 active. AID 743280. shares compounds with HGIII-sPLA2 inh. inhibition, % at 12.2 µM. recombinant hGIII-sPLA2, BODIPY PC-A2 QFRET fluorescence;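 active means mean inhibition across triplicates above the hit cutoff set in the earlier primary screen, cut at about 19% in these data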
BODIPY interf – optically interferes with 535nm fluorescence in sPLA2 counter-screen; shares compounds with HGIII-sPLA2 inh; BODIPY FL product fluorescence interference, QFRET; inhibition, % at 12.2 µM; 8.5% of 2,000 active; AID 743282;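 active means average inhibition above the solvent-only control mean plus 3 SD, cut at about 6% in these data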
BODIPY interf DR – interferes with 535nm fluorescence in dose response counter-screen | IC50, µM | AID 743455 | shares compounds with HGIII-sPLA2 inh | BODIPY FL product fluorescence interference, cell-free | 240 tested, under 10 active;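 active means IC50 at or below 10 µM; inactive means IC50 above 10 µM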
A number is an active result; – = inactive; · = not tested or not shown; + = active, no number. In the library only some 2.9% were active in any assay of this set; here they are far more common.

SMILES	Rtt109 HAT inh	Myeloid diff 2	HGIII-sPLA2 inh	ABHD5 PLIN5 PPI	DAGLB inhibitor	Cardio protect	Myeloid diff	GFP autofluor	others
CC(=O)C1C(N2CC2)CC2C3CCC4=CC(=O)CCC4(C)C3CCC21C (stereo not given)	–	–	–	–	–	–	·	·
CCC(C(=O)N1C[C@H]2C[C@@H](C1)c1cccc(=O)n1C2)c1ccccc1 (stereo not given in full)	–	–	–	–	–	–	·	·
c1ccc(Cc2cnc(N3CCNCC3)nc2)cc1	·	·	25	·	·	·	·	·	hGIII sPLA2 conf=–;BODIPY interf=–
COC(=O)C1=C(c2ccc(OC(F)(F)F)cc2)C[C@@H]2CC[C@H]1N2C(=O)N1CCc2cc(OC)c(OC)cc2C1	·	·	–	·	·	·	·	·
COc1ccc(C2C(C(=O)N3CCC4(CC3)OCCO4)c3cc(OC)c(OC)cc3C(=O)N2C)cc1 (stereo not given)	–	–	–	–	–	–	–	–
CCC(=O)[C@@H](C)[C@@H](O)[C@H](C)C[C@@H](C)C1OC(=O)C[C@@]2(O)CC=C(C)C(O2)C(C)=CCCC[C@H](O[C@H]2C[C@@H](OC(N)=O)[C@H](O)[C@@H](C)O2)C=C[C@H](C)C[C@H]1C (stereo not given in full)	·	·	·	–	·	·	·	·
O=c1[nH]c(=S)[nH]c(O)c1N=Nc1ccc2c(c1)OCCO2	–	+	–	–	–	–	–	–
COC(=O)C1=C(c2ccc(Cl)c(C(F)(F)F)c2)C[C@@H]2CC[C@H]1N2C(=O)N1CCCC1	–	–	–	–	–	–	–	–
COc1ccc(-n2nnnc2C(C2CC2)N2CCC3(CC2)C(=O)NCN3c2ccccc2)cc1 (stereo not given)	·	–	–	–	·	–	·	·
CN(C/N=C(\N)N[N+](=O)[O-])S(=O)(=O)c1ccccc1	–	–	–	–	·	–	·	·
CCC(=NCc1ccco1)c1c(O)n(C)c(=O)n(C)c1=O	–	–	20	–	–	–	·	·	hGIII sPLA2 conf=–;BODIPY interf=–
C=C1C(=O)OC2CCN3CC=C(COC(=O)C(C)(O)C4(CO4)C1C)C23 (stereo not given)	·	–	–	–	·	–	·	·
COc1ccc(NC(=S)NC(NC(=O)CF)C(Cl)(Cl)Cl)cc1[N+](=O)[O-] (stereo not given)	–	–	19	–	–	–	·	·	hGIII sPLA2 conf=–;BODIPY interf=–
COC(=O)C1=C(c2cc3ccccc3o2)C[C@@H]2CC[C@H]1N2C(=O)NCc1ccc(F)cc1	–	–	–	–	–	–	·	·
c1ccc2c3c([nH]c2c1)CNCC3	–	+	24	–	–	–	·	·	hGIII sPLA2 conf=–;BODIPY interf=–
CCOP(=O)(OCC)C1(C(=O)O)CCCC1	–	–	24	–	–	–	·	·	hGIII sPLA2 conf=–;BODIPY interf=–
O=C(C[N+]12CCC(CC1)C(OC(=O)c1ccccc1)C2)c1ccc([N+](=O)[O-])cc1 (stereo not given)	–	–	22	–	–	–	·	·	hGIII sPLA2 conf=–;BODIPY interf=–
CC1CCCC(C)N1/N=C/c1c[nH]c2ccc(Br)cc12 (stereo not given)	–	–	–	–	–	–	–	–
CC(=O)O[C@@]12CO[C@@H]1C[C@H](OC1OCC(O)C(O)C1O)[C@@]1(C)C(=O)[C@H](O)C3=C(C)[C@@H](OC(=O)[C@H](O)[C@@H](NC(=O)c4ccccc4)c4ccccc4)C[C@@](O)([C@@H](OC(=O)c4ccccc4)C12)C3(C)C (stereo not given in full)	–	–	–	–	–	–	·	·
CC(=O)C1C2c3ccccc3O[C@@]1(C)N=c1s/c(=C/c3ccoc3)c(=O)n12 (stereo not given in full)	–	–	–	–	–	–	·	·
CCOC(=O)c1c(C)n(COCCO)c2ccc(O)cc12	–	–	–	–	–	–	–	–
Cc1ccc(N=C(/N=C(\N)N[N+](=O)[O-])Nc2ccc(C)cc2)cc1	–	–	–	–	–	–	–	–
CCOC(=O)[C@]12Cc3cc(OC)ccc3[C@H]1N(C)C(=O)c1ccccc12	·	–	–	–	·	·	·	·
Cc1cc(C(=O)N=Nc2c(O)n(C)c3ccccc23)c(C)o1	–	–	23	–	–	–	·	·	hGIII sPLA2 conf=–;BODIPY interf=–
CCN(CC)C(=O)c1ccc(NC(=O)Nc2ccccc2F)cc1	·	–	–	–	–	–	·	·
SMILES	Rtt109 HAT inh	Myeloid diff 2	HGIII-sPLA2 inh	ABHD5 PLIN5 PPI	DAGLB inhibitor	Cardio protect	Myeloid diff	GFP autofluor	others
CCOC(=O)C1=C(C)c2ccccc2OC1(C(=O)OCC)c1ccccc1 (stereo not given)	–	–	–	–	–	–	–	–
CCOC(=O)c1c(C)n(Cc2ccc(F)cc2)c2ccc(O)cc12	–	–	–	–	–	–	·	·
CCCNC(=O)N1[C@H]2CC[C@@H]1C(C(=O)OC)=C(c1ccc(Cl)c(C(F)(F)F)c1)C2	–	–	–	–	–	–	–	–
CCOC(=O)C1SC2(C(F)(F)F)CC1(O)c1c(C)cc(C)nc1O2 (stereo not given)	–	+	–	–	–	–	–	–
CCN(CC)CCCN=Cc1c(O)n(-c2ccccc2F)c(=O)[nH]c1=O	–	–	–	–	–	–	·	·
CCOC(=O)C(NC(C)=O)C(OC(C)=O)c1cccc(N(CCCl)CCCl)c1 (stereo not given)	–	–	–	–	–	–	·	·
O=c1[nH]c(=S)n(C2CC2)c(O)c1/C=N/Nc1ccccc1	–	–	22	–	–	–	·	·	hGIII sPLA2 conf=–;BODIPY interf=–
O=c1c2ccccc2nc(/C=C/c2ccc(O)c(O)c2)n1-c1ccccc1	–	–	–	–	–	56	–	–
COc1cccc(-n2c(CN3CCOCC3)nc3ccc([N+](=O)[O-])cc3c2=O)c1	–	–	–	–	–	–	·	·
COC(=O)C1=C(c2ccc3ccccc3c2)C[C@@H]2CC[C@H]1N2C	–	–	–	–	–	–	·	·
COc1ccccc1CN1CCN(Cc2ccc(Cl)cc2)CC1	·	–	–	–	–	–	·	·
CCc1ccc(/C=C(/C#N)C(N)=S)cc1	–	–	24	–	–	–	·	·	hGIII sPLA2 conf=29;BODIPY interf=–;BODIPY interf DR=–
COC(=O)C1=C(c2cc3ccccc3s2)C[C@@H]2CC[C@H]1N2C(=O)NCC1CC1	–	–	–	–	–	–	–	–
O=C(CCc1ccccc1)N1Cc2cc(N3CCOCC3)ccc2-n2nncc2C1	·	–	–	–	·	–	·	·
CCN(CC)CCCN=Cc1c(O)n(-c2cccc(C)c2C)c(=O)[nH]c1=O	–	+	–	–	–	–	–	–
COc1ccc(C2=NCC(=O)N(CC(=O)NCc3ccco3)c3sc4c(c32)CCCC4)cc1	–	–	–	38	–	–	–	–
CC(N=Cc1c(O)n(C2CC2)c(=S)[nH]c1=O)c1ccccc1 (stereo not given)	–	–	–	–	–	–	·	·
CC12CN3CCN(CC(C3)/C1=N/NC(N)=O)C2	–	–	–	–	–	–	·	·
OCC[n+]1c2ccccc2nc2ccc(N3CCOCC3)cc21	·	+	–	–	·	–	–	–
